Data as given in PubChem BioAssay (NCI).
The panel holds about 83,000 compounds, 20% with a hit somewhere; the sample as a whole holds those more often.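 Step 1: grow cells in 96-well plates. Step 2: add test compound at a single concentration. Step 3: incubate 48 h. Step 4: record percent growth.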 Unmarked numbers belong to inactive results. Activity calls are given as the source filed them. The calls were made as follows: active = growth percent below 10; inactive = the rest.

Columns and labels:
Test in all cases: NCI-60 one-dose screen, 48 h (100 = growth as untreated, 0 = no growth, -100 = all killed)
Details in all cases: 10 µM unless noted
T-47D breast = system: T-47D breast
BT-549 breast = system: BT-549 breast
MDA-MB-435 melanoma = system: MDA-MB-435 melanoma
SW-620 colon = system: SW-620 colon
MCF7 breast = system: MCF7 breast
HCT-116 colon = system: HCT-116 colon
HCC-2998 colon = system: HCC-2998 colon
KM12 colon = system: KM12 colon

COc1cc(NC(=O)c2cc(OC)c3ccn(C)c3c2)cc2c1C[C@]1(C)CC[C@@H](O)C(C)(C)[C@H]1O2
growth (T-47D breast): 57.5%
growth (BT-549 breast): 36.9%
growth (MDA-MB-435 melanoma): 64%
growth (SW-620 colon): 57.7%
growth (MCF7 breast): 38.5%
growth (HCT-116 colon): 43.6%
growth (HCC-2998 colon): 74.6%
growth (KM12 colon): 65.3%

COc1ccc(-c2nnc(SCC(=O)N3CCN(c4cc5c(cc4F)c(=O)c(C(=O)O)cn5C4CC4)CC3)o2)cc1OC
growth (T-47D breast): 70.7%
growth (BT-549 breast): 69.1%
growth (MDA-MB-435 melanoma): 100%
growth (SW-620 colon): 96.2%
growth (MCF7 breast): 83.6%
growth (HCT-116 colon): 55.3%
growth (HCC-2998 colon): 108%
growth (KM12 colon): 99.4%

COC(=O)c1oc2c(C(=O)/C=C/c3ccc(OC)cc3)c(OCCN3CCOCC3)ccc2c1C
growth (T-47D breast): 14%
growth (BT-549 breast): -6.36% (active)
growth (MDA-MB-435 melanoma): 20%
growth (SW-620 colon): -96.8% (active)
growth (MCF7 breast): 10.5%
growth (HCT-116 colon): -73.9% (active)
growth (HCC-2998 colon): 23.7%
growth (KM12 colon): -10.1% (active)

C=C(C)[C@@H]1C/C=C(\COC(=O)[C@H](OC(C)=O)C(NC(=O)c2ccccc2)c2ccccc2)CC[C@H]2O[C@]2(C)CC/C=C(\C)CC1 (stereo partly drawn)
growth (T-47D breast): 68.7% [5 µM]
growth (BT-549 breast): 68.5% [5 µM]
growth (MDA-MB-435 melanoma): 67% [5 µM]
growth (SW-620 colon): 94.8% [5 µM]
growth (MCF7 breast): 38.2% [5 µM]
growth (HCT-116 colon): 42.7% [5 µM]
growth (HCC-2998 colon): 75.5% [5 µM]
growth (KM12 colon): 69.1% [5 µM]

COc1ccc(-c2nn(-c3ccc(NC(=O)Nc4ccc(Cl)c(Cl)c4)cc3)cc2-c2ccncc2)cc1Cl
growth (T-47D breast): 22.4%
growth (BT-549 breast): 14.2%
growth (MDA-MB-435 melanoma): 6.69% (active)
growth (SW-620 colon): 17.6%
growth (MCF7 breast): 13.3%
growth (HCT-116 colon): 0.339% (active)
growth (HCC-2998 colon): 10.4%
growth (KM12 colon): 2.25% (active)

Cc1cc(SCc2ccc(Cl)cc2Cl)nc(SCc2ccc(Cl)cc2Cl)n1
growth (T-47D breast): 114%
growth (BT-549 breast): 106%
growth (MDA-MB-435 melanoma): 97.2%
growth (SW-620 colon): 101%
growth (MCF7 breast): 92.8%
growth (HCT-116 colon): 95.9%
growth (HCC-2998 colon): 100%
growth (KM12 colon): 97.4%

O=S(c1ccccc1)c1ccc2nnnn2n1 (stereo not drawn)
growth (T-47D breast): 91.7%
growth (BT-549 breast): 98.1%
growth (MDA-MB-435 melanoma): 108%
growth (SW-620 colon): 59.9%
growth (MCF7 breast): 86.3%
growth (HCT-116 colon): 60.7%
growth (HCC-2998 colon): 113%
growth (KM12 colon): 98.2%

COc1cc2ncnc(Oc3ccc(NC(=O)Nc4ccc(CN5CCOCC5)c(C(F)(F)F)c4)c4ccccc34)c2cc1OC
growth (T-47D breast): 10.3%
growth (BT-549 breast): 25.2%
growth (MDA-MB-435 melanoma): 6.39% (active)
growth (SW-620 colon): 24.8%
growth (MCF7 breast): 8.45% (active)
growth (HCT-116 colon): 17.4%
growth (HCC-2998 colon): 75.9%
growth (KM12 colon): 6.26% (active)

Cc1nssc1=S
growth (T-47D breast): 105%
growth (BT-549 breast): 110%
growth (MDA-MB-435 melanoma): 104%
growth (SW-620 colon): 103%
growth (MCF7 breast): 93.7%
growth (HCT-116 colon): 96.9%
growth (HCC-2998 colon): 108%
growth (KM12 colon): 108%

Cc1c(NC(=O)c2sc3nc4c(cc3c2N)CN(Cc2ccccc2)CC4)cccc1C(F)(F)F
growth (T-47D breast): 48.9%
growth (BT-549 breast): 49.2%
growth (MDA-MB-435 melanoma): 13.1%
growth (SW-620 colon): 19.3%
growth (MCF7 breast): 16.4%
growth (HCT-116 colon): 19.5%
growth (HCC-2998 colon): 64.7%
growth (KM12 colon): 27%

COc1ccc2c(c1)OC(N)=C(C#N)C2c1ccc(F)cc1 (stereo not drawn)
growth (T-47D breast): 40.7%
growth (BT-549 breast): 20.1%
growth (MDA-MB-435 melanoma): -4.14% (active)
growth (SW-620 colon): 18.6%
growth (MCF7 breast): 18.1%
growth (HCT-116 colon): 24.9%
growth (HCC-2998 colon): 54.5%
growth (KM12 colon): 26.4%

CC(=O)n1cc(/C=C2\N=C(c3ccc(Cl)cc3)N(c3ccc(S(=O)(=O)Nc4nccs4)cc3)C2=O)c2ccccc21
growth (T-47D breast): 55.3%
growth (BT-549 breast): 92.8%
growth (MDA-MB-435 melanoma): 77%
growth (SW-620 colon): 96.2%
growth (MCF7 breast): 49.8%
growth (HCT-116 colon): 92.6%
growth (HCC-2998 colon): 107%
growth (KM12 colon): 69.9%

Cc1cccc(CC(=O)c2ccccc2)n1
growth (T-47D breast): 94.2%
growth (BT-549 breast): 111%
growth (MDA-MB-435 melanoma): 99%
growth (SW-620 colon): 91.3%
growth (MCF7 breast): 92%
growth (HCT-116 colon): 90.5%
growth (HCC-2998 colon): 94.6%
growth (KM12 colon): 88.1%

O=C1/C(=C/c2cccc3cnccc23)Cc2cc(F)ccc21
growth (T-47D breast): 42.7%
growth (BT-549 breast): 89%
growth (MDA-MB-435 melanoma): 101%
growth (SW-620 colon): 101%
growth (MCF7 breast): 58.9%
growth (HCT-116 colon): 80.7%
growth (HCC-2998 colon): 106%
growth (KM12 colon): 92.1%

CCc1c(C)c2cc(-n3c(-c4ccc(OC)cc4)csc3=N)c(O)c(C)c2oc1=O
growth (T-47D breast): -0.0975% (active)
growth (BT-549 breast): 5.21% (active)
growth (MDA-MB-435 melanoma): 0.357% (active)
growth (SW-620 colon): 22.9%
growth (MCF7 breast): 9.39% (active)
growth (HCT-116 colon): 8.8% (active)
growth (HCC-2998 colon): 36.2%
growth (KM12 colon): 12.7%

COc1ccc(-c2nn(-c3cccc(Cl)c3)cc2-c2cc(-c3ccc(Br)cc3)[nH]c(=O)c2C#N)cc1
growth (T-47D breast): 70.8%
growth (BT-549 breast): 66.3%
growth (MDA-MB-435 melanoma): 94.4%
growth (SW-620 colon): 73.5%
growth (MCF7 breast): 65%
growth (HCT-116 colon): 79.7%
growth (HCC-2998 colon): 98.4%
growth (KM12 colon): 91.8%

CN1CCN(CC(O)COc2c(Br)c(Br)c(Br)c3c2OC(C)(C)C3)CC1 (stereo not drawn)
growth (T-47D breast): 81.3%
growth (BT-549 breast): 78.4%
growth (MDA-MB-435 melanoma): 18.7%
growth (SW-620 colon): 47.3%
growth (MCF7 breast): 59.5%
growth (HCT-116 colon): 20.7%
growth (HCC-2998 colon): 12.4%
growth (KM12 colon): 57.2%

COc1cc(C(=O)NNC(=O)c2ccccc2C(=O)O)cc(OC)c1OC
growth (T-47D breast): 39.5%
growth (BT-549 breast): 58.4%
growth (MDA-MB-435 melanoma): 60.4%
growth (SW-620 colon): 36.9%
growth (MCF7 breast): 30.1%
growth (HCT-116 colon): 29%
growth (HCC-2998 colon): 68.5%
growth (KM12 colon): 36.9%

O=c1c2ccccc2[nH]n1Cc1ccc2c(c1)OCO2
growth (T-47D breast): 88.9%
growth (BT-549 breast): 107%
growth (MDA-MB-435 melanoma): 105%
growth (SW-620 colon): 108%
growth (MCF7 breast): 90.8%
growth (HCT-116 colon): 99.9%
growth (HCC-2998 colon): 106%
growth (KM12 colon): 102%

CCc1ccc(C2=C/C(=C/c3ccc(Cl)cc3)C(=O)N2CCc2ccc(S(N)(=O)=O)cc2)cc1
growth (T-47D breast): 0.105% (active)
growth (BT-549 breast): 38%
growth (MDA-MB-435 melanoma): 36.7%
growth (SW-620 colon): 25.2%
growth (MCF7 breast): 6.29% (active)
growth (HCT-116 colon): 13.6%
growth (HCC-2998 colon): 24.8%
growth (KM12 colon): 18.8%

O=C(N/N=C/c1ccccc1O)c1ccccc1O
growth (T-47D breast): 25.7%
growth (BT-549 breast): 34%
growth (MDA-MB-435 melanoma): 63%
growth (SW-620 colon): 41.4%
growth (MCF7 breast): 11.1%
growth (HCT-116 colon): 26.7%
growth (HCC-2998 colon): 43%
growth (KM12 colon): 33.5%

CC1(C)Cc2c(Br)c(Br)c(Br)c(OCC(O)CN3CCN(c4ccccn4)CC3)c2O1 (stereo not drawn)
growth (T-47D breast): 88.5%
growth (BT-549 breast): 101%
growth (MDA-MB-435 melanoma): 66.8%
growth (SW-620 colon): 85.5%
growth (MCF7 breast): 67.6%
growth (HCT-116 colon): 55.5%
growth (HCC-2998 colon): 92.7%
growth (KM12 colon): 80.7%

O=C1CCC(c2c(O)cc(O)c3c(=O)c(O)c(-c4ccc(O)c(O)c4)oc23)N1 (stereo not drawn)
growth (T-47D breast): 83.6%
growth (BT-549 breast): 112%
growth (MDA-MB-435 melanoma): 110%
growth (SW-620 colon): 108%
growth (MCF7 breast): 95.2%
growth (HCT-116 colon): 99.8%
growth (HCC-2998 colon): 89.4%
growth (KM12 colon): 101%

COc1ccc2c(c1)OC(N)=C(C#N)C2c1ccc(F)c(F)c1 (stereo not drawn)
growth (T-47D breast): 46.8%
growth (BT-549 breast): 48.3%
growth (MDA-MB-435 melanoma): -18.6% (active)
growth (SW-620 colon): 21.3%
growth (MCF7 breast): 18.8%
growth (HCT-116 colon): 24.2%
growth (HCC-2998 colon): 49.7%
growth (KM12 colon): 28.6%

COc1ccc(-c2c(NC(=O)Nc3ccc(Cl)c(C(F)(F)F)c3)cnn2-c2ccc(S(N)(=O)=O)cc2)cc1
growth (T-47D breast): 16.9%
growth (BT-549 breast): 39.3%
growth (MDA-MB-435 melanoma): 24.3%
growth (SW-620 colon): 38.2%
growth (MCF7 breast): 11.5%
growth (HCT-116 colon): 14.5%
growth (HCC-2998 colon): 28.5%
growth (KM12 colon): 29.6%

CCC(C)Nc1ccc(N)cc1 (stereo not drawn)
growth (T-47D breast): 16.2%
growth (BT-549 breast): 31.7%
growth (MDA-MB-435 melanoma): 12.7%
growth (SW-620 colon): 29.9%
growth (MCF7 breast): 3.94% (active)
growth (HCT-116 colon): -34.8% (active)
growth (HCC-2998 colon): 28.4%
growth (KM12 colon): 8.28% (active)

CCNc1ncnc2n[nH]nc12
growth (T-47D breast): 99.2%
growth (BT-549 breast): 94%
growth (MDA-MB-435 melanoma): 99.5%
growth (SW-620 colon): 95.8%
growth (MCF7 breast): 98.3%
growth (HCT-116 colon): 98.8%
growth (HCC-2998 colon): 106%
growth (KM12 colon): 105%

Nc1nc2ccc(CNc3ccc(C(=O)NC(CC(=O)O)C(=O)O)cc3)cc2c(=O)[nH]1 (stereo not drawn)
growth (T-47D breast): 84.7%
growth (BT-549 breast): 74.3%
growth (MDA-MB-435 melanoma): 40.4%
growth (SW-620 colon): 31.8%
growth (MCF7 breast): 27.2%
growth (HCT-116 colon): 16.8%
growth (HCC-2998 colon): 45.1%
growth (KM12 colon): 29.8%

CC(=O)N1N=C2N(Cc3ccccc3)C(=O)c3c(sc4c3CCCC4)N2C1c1cn(-c2ccccc2)nc1-c1ccc(Cl)cc1 (stereo not drawn)
growth (T-47D breast): 80.8%
growth (BT-549 breast): 99.5%
growth (MDA-MB-435 melanoma): 95.4%
growth (SW-620 colon): 103%
growth (MCF7 breast): 92.4%
growth (HCT-116 colon): 96.8%
growth (HCC-2998 colon): 112%
growth (KM12 colon): 98%

O=C(NC(=S)Nc1ccc(Cl)cc1)c1ccccc1
growth (T-47D breast): 105%
growth (BT-549 breast): 131%
growth (MDA-MB-435 melanoma): 96.9%
growth (SW-620 colon): 109%
growth (MCF7 breast): 59.2%
growth (HCT-116 colon): 92.5%
growth (HCC-2998 colon): 106%
growth (KM12 colon): 124%

O=C(Nc1ccc(Cl)c(Cl)c1)Nc1ccc(Cl)c([N+](=O)[O-])c1
growth (T-47D breast): -2.12% (active)
growth (BT-549 breast): -9.25% (active)
growth (MDA-MB-435 melanoma): 7.8% (active)
growth (SW-620 colon): 9.66% (active)
growth (MCF7 breast): 0.367% (active)
growth (HCT-116 colon): 1.83% (active)
growth (HCC-2998 colon): 2.28% (active)
growth (KM12 colon): 2.33% (active)
